# Reference: publication PMC11006913
# Changes are numbered by the printed parent chain.
# Target: T1, NKX2-6 (Homo sapiens, UniProt A6NCS4 118-204, R150C)
# T1 sequence: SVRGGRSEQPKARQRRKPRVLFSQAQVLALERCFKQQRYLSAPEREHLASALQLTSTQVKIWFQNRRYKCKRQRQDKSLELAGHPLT
# Test: PBM; 200 nM protein, PBS
# Details: dsDNA, one strand shown
row,Sequence,binding signal
1,CCTCCGGA,"9.54 upbm affinity estimate (log intensity, higher = more binding, comparable within an allelic series)"
2,CTGGCCGA,"9.45 upbm affinity estimate (log intensity, higher = more binding, comparable within an allelic series)"
3,ACACTTAG,"11.7 upbm affinity estimate (log intensity, higher = more binding, comparable within an allelic series)"
4,AAGTGGCG,"11.6 upbm affinity estimate (log intensity, higher = more binding, comparable within an allelic series)"
5,CAGCGTCC,"9.46 upbm affinity estimate (log intensity, higher = more binding, comparable within an allelic series)"
6,AAGTGGCC,"11.6 upbm affinity estimate (log intensity, higher = more binding, comparable within an allelic series)"
7,AAGTGGGT,"11.6 upbm affinity estimate (log intensity, higher = more binding, comparable within an allelic series)"
8,CACTTACC,"11.6 upbm affinity estimate (log intensity, higher = more binding, comparable within an allelic series)"
9,CTAAGTAC,"11.7 upbm affinity estimate (log intensity, higher = more binding, comparable within an allelic series)"
10,CGTCGGTC,"9.56 upbm affinity estimate (log intensity, higher = more binding, comparable within an allelic series)"
11,CAAGTGGG,"11.7 upbm affinity estimate (log intensity, higher = more binding, comparable within an allelic series)"
12,CCACGGCG,"9.16 upbm affinity estimate (log intensity, higher = more binding, comparable within an allelic series)"
13,TAAGTGCA,"11.9 upbm affinity estimate (log intensity, higher = more binding, comparable within an allelic series)"
14,CTAAGTGC,"11.8 upbm affinity estimate (log intensity, higher = more binding, comparable within an allelic series)"
15,CACTTAGG,"11.7 upbm affinity estimate (log intensity, higher = more binding, comparable within an allelic series)"
16,CACTTGTA,"11.6 upbm affinity estimate (log intensity, higher = more binding, comparable within an allelic series)"
17,CACACTTA,"11.7 upbm affinity estimate (log intensity, higher = more binding, comparable within an allelic series)"
18,GCACTTAC,"11.6 upbm affinity estimate (log intensity, higher = more binding, comparable within an allelic series)"
19,AAGTGCCT,"11.7 upbm affinity estimate (log intensity, higher = more binding, comparable within an allelic series)"
20,GCGCGTCC,"9.52 upbm affinity estimate (log intensity, higher = more binding, comparable within an allelic series)"
21,CGACTGGC,"9.39 upbm affinity estimate (log intensity, higher = more binding, comparable within an allelic series)"
22,GAAGTGGA,"11.3 upbm affinity estimate (log intensity, higher = more binding, comparable within an allelic series)"
23,ACTAAGTG,"11.6 upbm affinity estimate (log intensity, higher = more binding, comparable within an allelic series)"
24,AGTCCTTA,"10.8 upbm affinity estimate (log intensity, higher = more binding, comparable within an allelic series)"
25,AAGTGGGC,"11.5 upbm affinity estimate (log intensity, higher = more binding, comparable within an allelic series)"
26,AGCACTTG,"11.6 upbm affinity estimate (log intensity, higher = more binding, comparable within an allelic series)"
27,GCGGCCAC,"9.34 upbm affinity estimate (log intensity, higher = more binding, comparable within an allelic series)"

# Target: MSX2 (Homo sapiens, UniProt P35548 130-214, R199I)
# Sequence (P35548 130-214 R199I): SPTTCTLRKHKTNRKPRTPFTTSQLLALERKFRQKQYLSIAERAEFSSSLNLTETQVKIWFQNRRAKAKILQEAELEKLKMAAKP
# Test: PBM; 200 nM protein, PBS
# Details: dsDNA, one strand shown
row,Sequence,binding signal
1,AGCCCAGG,"9.6 upbm affinity estimate (log intensity, higher = more binding, comparable within an allelic series)"
2,CCGACGCA,"9.38 upbm affinity estimate (log intensity, higher = more binding, comparable within an allelic series)"
3,ACAATTAC,"12.3 upbm affinity estimate (log intensity, higher = more binding, comparable within an allelic series)"

# Target: T2, NKX2-6 (Homo sapiens, UniProt A6NCS4 118-204)
# T2 sequence: T1 sequence with C33R
# Test: PBM; 200 nM protein, PBS
# Details: dsDNA, one strand shown
row,Sequence,binding signal
1,ACACTTAG,"13.5 upbm affinity estimate (log intensity, higher = more binding, comparable within an allelic series)"
2,GTCCCAGA,"9.24 upbm affinity estimate (log intensity, higher = more binding, comparable within an allelic series)"
3,AAGTGGCC,"13.3 upbm affinity estimate (log intensity, higher = more binding, comparable within an allelic series)"
4,CGTTCCGC,"9.44 upbm affinity estimate (log intensity, higher = more binding, comparable within an allelic series)"
5,CCAGCAGC,"9.28 upbm affinity estimate (log intensity, higher = more binding, comparable within an allelic series)"
6,AAGTGGGT,"13.5 upbm affinity estimate (log intensity, higher = more binding, comparable within an allelic series)"
7,CACTTACC,"13.4 upbm affinity estimate (log intensity, higher = more binding, comparable within an allelic series)"
8,CTAAGTAC,"13.4 upbm affinity estimate (log intensity, higher = more binding, comparable within an allelic series)"
9,CGTCGGTC,"9.23 upbm affinity estimate (log intensity, higher = more binding, comparable within an allelic series)"
10,TAAGTGCA,"13.5 upbm affinity estimate (log intensity, higher = more binding, comparable within an allelic series)"
11,CTAAGTGC,"13.7 upbm affinity estimate (log intensity, higher = more binding, comparable within an allelic series)"
12,CACTTAGG,"13.5 upbm affinity estimate (log intensity, higher = more binding, comparable within an allelic series)"
13,CACTTGTA,"13.4 upbm affinity estimate (log intensity, higher = more binding, comparable within an allelic series)"
14,CACACTTA,"13.5 upbm affinity estimate (log intensity, higher = more binding, comparable within an allelic series)"
15,GCACTTAC,"13.3 upbm affinity estimate (log intensity, higher = more binding, comparable within an allelic series)"
16,ACTTAAGA,"13.4 upbm affinity estimate (log intensity, higher = more binding, comparable within an allelic series)"
17,ACTAAGTG,"13.3 upbm affinity estimate (log intensity, higher = more binding, comparable within an allelic series)"

# Target: MSX2 (Homo sapiens, UniProt P35548 130-214)
# Sequence (P35548 130-214): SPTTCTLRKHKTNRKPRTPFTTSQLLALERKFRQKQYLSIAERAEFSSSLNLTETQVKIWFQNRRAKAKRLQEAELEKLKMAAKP
# Test: PBM; 200 nM protein, PBS
# Details: dsDNA, one strand shown
row,Sequence,binding signal
1,AGCCCAGG,"9.67 upbm affinity estimate (log intensity, higher = more binding, comparable within an allelic series)"
2,CCGACGCA,"9.17 upbm affinity estimate (log intensity, higher = more binding, comparable within an allelic series)"
3,ACAATTAC,"13.5 upbm affinity estimate (log intensity, higher = more binding, comparable within an allelic series)"

# Target: T3, NKX2-4 (Homo sapiens, UniProt Q9H2Z4 175-261, R246Q)
# T3 sequence: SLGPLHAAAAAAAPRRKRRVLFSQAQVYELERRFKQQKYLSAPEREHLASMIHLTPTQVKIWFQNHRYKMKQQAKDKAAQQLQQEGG
# Test: PBM; 200 nM protein, PBS
# Details: dsDNA, one strand shown
row,Sequence,binding signal
1,CACTTGTA,"12.9 upbm affinity estimate (log intensity, higher = more binding, comparable within an allelic series)"
2,ACTTAAGA,"12.9 upbm affinity estimate (log intensity, higher = more binding, comparable within an allelic series)"
3,AGCACTTG,"13 upbm affinity estimate (log intensity, higher = more binding, comparable within an allelic series)"

# Target: T4, NKX2-6 (Homo sapiens, UniProt A6NCS4 118-204, F151L)
# T4 sequence: T1 sequence with C33R, F34L
# Test: PBM; 200 nM protein, PBS
# Details: dsDNA, one strand shown
row,Sequence,binding signal
1,ACACTTAG,"11 upbm affinity estimate (log intensity, higher = more binding, comparable within an allelic series)"
2,GTCCCAGA,"9.41 upbm affinity estimate (log intensity, higher = more binding, comparable within an allelic series)"
3,AAGTGGCC,"10.5 upbm affinity estimate (log intensity, higher = more binding, comparable within an allelic series)"
4,CGTTCCGC,"9.27 upbm affinity estimate (log intensity, higher = more binding, comparable within an allelic series)"
5,CCAGCAGC,"9.29 upbm affinity estimate (log intensity, higher = more binding, comparable within an allelic series)"
6,AAGTGGGT,"10.5 upbm affinity estimate (log intensity, higher = more binding, comparable within an allelic series)"
7,CACTTACC,"10.7 upbm affinity estimate (log intensity, higher = more binding, comparable within an allelic series)"
8,CTAAGTAC,"10.5 upbm affinity estimate (log intensity, higher = more binding, comparable within an allelic series)"
9,CGTCGGTC,"9.36 upbm affinity estimate (log intensity, higher = more binding, comparable within an allelic series)"
10,TAAGTGCA,"10.9 upbm affinity estimate (log intensity, higher = more binding, comparable within an allelic series)"
11,CTAAGTGC,"11 upbm affinity estimate (log intensity, higher = more binding, comparable within an allelic series)"
12,CACTTAGG,"10.8 upbm affinity estimate (log intensity, higher = more binding, comparable within an allelic series)"
13,CACTTGTA,"10.7 upbm affinity estimate (log intensity, higher = more binding, comparable within an allelic series)"
14,CACACTTA,"10.9 upbm affinity estimate (log intensity, higher = more binding, comparable within an allelic series)"
15,GCACTTAC,"10.6 upbm affinity estimate (log intensity, higher = more binding, comparable within an allelic series)"
16,AAGTGCCT,"10.8 upbm affinity estimate (log intensity, higher = more binding, comparable within an allelic series)"
17,ACTTAAGA,"10.8 upbm affinity estimate (log intensity, higher = more binding, comparable within an allelic series)"
18,ACTAAGTG,"10.6 upbm affinity estimate (log intensity, higher = more binding, comparable within an allelic series)"
19,AGCACTTG,"10.6 upbm affinity estimate (log intensity, higher = more binding, comparable within an allelic series)"

# Target: MSX2 (Homo sapiens, UniProt P35548 130-214, F161Y)
# Sequence (P35548 130-214 F161Y): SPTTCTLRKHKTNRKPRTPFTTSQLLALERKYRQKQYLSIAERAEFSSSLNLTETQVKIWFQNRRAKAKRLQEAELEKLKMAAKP
# Test: PBM; 200 nM protein, PBS
# Details: dsDNA, one strand shown
row,Sequence,binding signal
1,AGCCCAGG,"9.66 upbm affinity estimate (log intensity, higher = more binding, comparable within an allelic series)"
2,CCGACGCA,"9.25 upbm affinity estimate (log intensity, higher = more binding, comparable within an allelic series)"
3,ACAATTAC,"13.2 upbm affinity estimate (log intensity, higher = more binding, comparable within an allelic series)"

# Target: NKX3-2 (Homo sapiens, UniProt P78367 192-278, P234S)
# Sequence (P78367 192-278 P234S): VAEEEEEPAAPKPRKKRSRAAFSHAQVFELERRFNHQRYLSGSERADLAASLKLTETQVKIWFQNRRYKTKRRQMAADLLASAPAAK
# Test: PBM; 200 nM protein, PBS
# Details: dsDNA, one strand shown
row,Sequence,binding signal
1,ACACTTAG,"12.8 upbm affinity estimate (log intensity, higher = more binding, comparable within an allelic series)"
2,AGCCCAGG,"10.1 upbm affinity estimate (log intensity, higher = more binding, comparable within an allelic series)"
3,AAGTGGCG,"12.7 upbm affinity estimate (log intensity, higher = more binding, comparable within an allelic series)"
4,AAGTGGCC,"12.9 upbm affinity estimate (log intensity, higher = more binding, comparable within an allelic series)"
5,AAGTGGGT,"12.7 upbm affinity estimate (log intensity, higher = more binding, comparable within an allelic series)"
6,CACTTACC,"12.7 upbm affinity estimate (log intensity, higher = more binding, comparable within an allelic series)"
7,CTAAGTAC,"12.5 upbm affinity estimate (log intensity, higher = more binding, comparable within an allelic series)"
8,TAAGTGCA,"12.8 upbm affinity estimate (log intensity, higher = more binding, comparable within an allelic series)"
9,CTAAGTGC,"13 upbm affinity estimate (log intensity, higher = more binding, comparable within an allelic series)"
10,CACTTAGG,"12.9 upbm affinity estimate (log intensity, higher = more binding, comparable within an allelic series)"
11,CACACTTA,"12.6 upbm affinity estimate (log intensity, higher = more binding, comparable within an allelic series)"
12,GCACTTAC,"12.7 upbm affinity estimate (log intensity, higher = more binding, comparable within an allelic series)"
13,AAGTGCCT,"12.5 upbm affinity estimate (log intensity, higher = more binding, comparable within an allelic series)"
14,GCGCGTCC,"10.6 upbm affinity estimate (log intensity, higher = more binding, comparable within an allelic series)"
15,GAAGTGGA,"12.5 upbm affinity estimate (log intensity, higher = more binding, comparable within an allelic series)"
16,ACTAAGTG,"12.9 upbm affinity estimate (log intensity, higher = more binding, comparable within an allelic series)"
17,AAGTGGGC,"12.8 upbm affinity estimate (log intensity, higher = more binding, comparable within an allelic series)"
